Laboratory results published in publication PMC4336329 (PLoS ONE, 2015).
The campaign covered roughly 310,000 compounds. About 14,000 (4.5%) showed an effect of 50% or more. Effects have a minus sign here. For the sample, strong results were picked, then their nearest neighbours and some compounds at random.

target: human ether-à-go-go-related gene (hERG) potassium channel (human, UniProt Q12809); experiment: primary screen, population patch clamp on CHO cells stably expressing hERG; higher = less effect of the substance
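Further: peak tail current of the secondary pulse compared with the same well before compound.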

Chain of human ether-à-go-go-related gene (hERG) potassium channel (Q12809 whole entry, looked up): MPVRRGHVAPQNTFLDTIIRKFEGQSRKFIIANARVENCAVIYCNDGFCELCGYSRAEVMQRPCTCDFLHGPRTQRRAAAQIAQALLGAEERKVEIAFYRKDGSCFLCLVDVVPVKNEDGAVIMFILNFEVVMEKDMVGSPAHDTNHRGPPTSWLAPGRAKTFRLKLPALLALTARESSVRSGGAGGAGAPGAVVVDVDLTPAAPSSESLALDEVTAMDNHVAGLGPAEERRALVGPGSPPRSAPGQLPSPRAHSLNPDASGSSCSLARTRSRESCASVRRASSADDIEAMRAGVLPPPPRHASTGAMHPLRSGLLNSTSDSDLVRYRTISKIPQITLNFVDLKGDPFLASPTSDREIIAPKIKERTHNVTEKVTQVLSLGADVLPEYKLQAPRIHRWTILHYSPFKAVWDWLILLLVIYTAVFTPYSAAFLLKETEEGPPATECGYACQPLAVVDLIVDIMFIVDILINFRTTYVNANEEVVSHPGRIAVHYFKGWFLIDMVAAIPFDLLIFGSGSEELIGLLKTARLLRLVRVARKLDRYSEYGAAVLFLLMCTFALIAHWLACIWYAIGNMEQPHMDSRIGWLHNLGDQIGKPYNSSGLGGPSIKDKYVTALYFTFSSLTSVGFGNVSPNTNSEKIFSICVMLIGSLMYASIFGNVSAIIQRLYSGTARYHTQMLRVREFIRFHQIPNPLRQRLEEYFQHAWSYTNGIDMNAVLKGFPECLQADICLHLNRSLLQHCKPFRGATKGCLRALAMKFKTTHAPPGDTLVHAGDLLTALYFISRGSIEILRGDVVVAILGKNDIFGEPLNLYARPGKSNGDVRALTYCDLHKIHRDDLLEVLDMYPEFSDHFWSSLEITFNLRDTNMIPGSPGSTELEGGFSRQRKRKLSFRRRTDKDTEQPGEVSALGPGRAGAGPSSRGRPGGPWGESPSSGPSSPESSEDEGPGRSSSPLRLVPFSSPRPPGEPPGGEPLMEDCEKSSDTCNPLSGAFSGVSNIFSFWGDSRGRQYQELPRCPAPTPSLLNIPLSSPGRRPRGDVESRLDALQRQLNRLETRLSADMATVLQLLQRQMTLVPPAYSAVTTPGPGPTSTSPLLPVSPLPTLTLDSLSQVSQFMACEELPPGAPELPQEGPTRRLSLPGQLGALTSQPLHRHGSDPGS

SMILES | hERG current change (%, negative = inhibition) at 10uM [%]
CCN(c1ccccc1)S(=O)(=O)c1ccc(OCC(=O)N2CCCC2)cc1 | -10.4
CCCC[N+]12CCC(CC1)C(=C(c1ccccc1)c1ccccc1)C2.[Br-] | -72.4
COc1ccc(CNCCC(c2ccc(OC(C)C)cc2)c2ccccc2OC)cc1OC (stereo not shown) | -71.3
Cc1ccc(C(=O)NCc2ccncc2)cc1S(=O)(=O)N1CCCCC1 | -30.5
Cc1cc(OCC(=O)Nc2cnn(CCCC(=O)O)c2)ccc1Cl | 18
O=C(c1ccc(N2CCCC2=O)cc1)N1CCN(c2ccccc2Cl)CC1 | -12.1
CC(C)(C)c1ccc(C(=O)/C=C2\NC(=O)CS2)cc1 | -9.16
Cc1cccc(N2CCN(S(=O)(=O)c3c(C)[nH]c(C)c3C(=O)N3CCCC3)CC2C)c1 (stereo not shown) | -19.2
Cc1ccc(-c2nnc(N3CCCCC3)c3ccccc23)cc1 | -11.2
COc1ccccc1NC(=O)CSc1nc2sc(C)c(C)c2c(=O)n1C | 6.42
CCCn1c(SCC(=O)Nc2ccccc2N2CCCCC2)nc2c1c(=O)n(C)c(=O)n2C | -29.9
CCOC(=O)C1C(C)N=C2SCC(=O)N2C1c1cccc(Br)c1 (stereo not shown) | -12.6
COc1ccc(/C=N/NC(=O)CN2CCCC2)cc1 | -14.8
COc1ccc2nc(SCC(N)=O)[nH]c2c1 | -2.83
CC1CCCC(C)N1C(=O)CN1C(=O)c2ccccc2S1(=O)=O (stereo not shown) | 3.3
COc1ccc(N2C(=O)CC(N3CCCC4CCCCC43)C2=O)cc1 (stereo not shown) | 1.28
O=C(NC1CC(=O)N(c2cccc(F)c2)C1)N1CCN(C(=O)c2ccco2)CC1 (stereo not shown) | -26.1
COc1ccc2c(c1OC)C(=O)OC2C1c2c(cc3c(c2OC)OCO3)CCN1C.Cl (stereo not shown) | -1.88
CC1CCC2(CC1)NC(=O)N(CC(=O)Nc1cccc(C#N)c1)C2=O (stereo not shown) | 9.8
Cc1nn2cnc3sc4c(c3c2nc1=O)CCCC4 | -3.17
CC(C)(C)NC(=O)c1ccc2c3c(cccc13)CC2 | -51.4
CCOC(=O)C1CCN(S(=O)(=O)c2ccc(C)c(C(=O)NC3CCCCC3)c2)CC1 | -55.8
CCCCN(CCCNC(=O)C1CCN(C(=O)c2cc3sccc3n2C)CC1)Cc1ccccc1 | -60.8
COc1c(C)cc(C(=O)C2CCCN(C3CCOCC3)C2)cc1C (stereo not shown) | -15.2
COCCNC(=O)c1c[nH]c2ccc(S(=O)(=O)N3CCc4ccccc43)cc2c1=O | 6.11

SMILES | hERG current change (%, negative = inhibition) at 10uM [%]
C=CCN1C(=O)S/C(=C/c2ccc(Sc3nc4ccccc4[nH]3)o2)C1=O | 3.61
C#CC[N+](C)(C)CC#Cc1ccccc1.[Br-] | 13.3
CC(=O)c1cccc(CN2CCCC(CCC(=O)NCc3ccccc3F)C2)c1 (stereo not shown) | -48.5
O=C(NCCN1CCCC1)C1CCN(S(=O)(=O)N2CCC3(CC2)OCCO3)CC1 | 20.5
O=C(Nc1ccnn1C1CCN(Cc2ccccc2F)CC1)C1CCCC1 | -45.4
O=C(Nc1ccccc1Cl)N1CCN(c2ccc3nnc(-c4ccccc4)n3n2)CC1 | -73.5
N=c1c2c(-c3ccccc3)c(-c3ccccc3)oc2ncn1CCN1CCOCC1 | -70.8
CCCn1c(C(C)NC(=O)c2ccccc2)n[nH]c1=S (stereo not shown) | 12.7
Cc1cccc(NS(=O)(=O)c2ccc3c(c2)NC(=O)CO3)c1C | 3.88
O=C1CN(C(=O)/C=C/c2ccccc2F)c2ccccc2N1 | -2.56
CCOC(=O)CSc1nnc(CCc2nc3ccccc3[nH]2)n1C | -0.184
COc1cc(/C=N/NC(=O)c2ccccn2)ccc1OC(=O)c1ccccc1Br | -1.22
CCCCN(CC)CCCNC(=O)c1ccc(CS(=O)(=O)c2c(Cl)cccc2Cl)o1 | -55.4
CSc1cccc(NC(=S)N2CCC(N(C)C3CCCCCC3)CC2)c1 | -62.9
Cc1cc(C(=O)N2CCN(c3ccccc3)CC2)no1 | -0.965
Cc1nc(N2CCN(C(=O)c3ccco3)CC2)c(C#N)c2c1CCCC2 | 3.21
O=C(Cn1ccc(C(F)(F)F)n1)Nc1cccc(S(=O)(=O)N2CCCCC2)c1 | -60.5
O=C(CN1CCN(C(c2ccccc2)c2ccccc2)CC1)N1CCOCC1.O=C(O)C(=O)O | -22.3
CN1CCN(c2ccc(S(=O)(=O)N3CCCCC3)cc2[N+](=O)[O-])CC1 | -48
O=C(NCc1ccccn1)C1CCN(C(=O)c2cc3sccc3n2Cc2ccc(F)cc2)CC1 | -46.5
COc1ccc(CCC(C)NCc2cc(OC)cc(OC)c2)cc1 (stereo not shown) | -42.3
O=C(NCC(c1ccco1)N1CCCC1)c1ccc(S(=O)(=O)Nc2ccccc2Cl)cc1 (stereo not shown) | -11.6
O=C(N/C(=C\c1ccc(Br)cc1)C(=O)N1CCOCC1)c1ccc(Br)o1 | -67.1
COc1ccc(C(=O)Nc2nc(C)c(C(C)=O)s2)cc1S(=O)(=O)N1CCOCC1 | 0.765
CCOC(=O)C(=CNc1ncccc1C)C(=O)OCC | 1.51

SMILES | hERG current change (%, negative = inhibition) at 10uM [%]
CSc1ccc(NC(=O)NCc2ccccc2)cc1 | 19
CCNS(=O)(=O)c1cc(-c2nnc(OC)c3ccccc23)ccc1C | -37.3
CSc1ncccc1C(=O)OCC(=O)N(CC(C)C)C1CCS(=O)(=O)C1 (stereo not shown) | -0.0479
OCCN1CCOCCOc2ccccc2OCCOCC1 | 1.57
Cc1ccc(S(=O)(=O)CCC(=O)Nc2ccc3nc(C)sc3c2)cc1 | 3.75
COCCCNS(=O)(=O)c1ccc2c(c1)OCCO2 | 6.53
CCOc1ccc(C(=O)N2CCn3c2nc2ccccc23)cc1 | -5.37
CNS(=O)(=O)c1ccc(Oc2ccc(S(=O)(=O)NC)cc2)cc1 | 13.2
Cc1cc(C)cc(OCC(=O)OCC(=O)NCc2ccco2)c1 | 4.8
CCOC(=O)C1(CC2CC2)CCN(C(=O)c2cc(OC)nc3ccccc23)CC1 | -12.9
CCCCN(CCCC)CCCNC(=O)CC1Oc2ccc(C)cc2NC1=O (stereo not shown) | -49.5
Cc1cc(N2CCOCC2)nc2ccc(NC(=S)NCc3ccc4c(c3)OCO4)cc12 | -68.5
CCn1c(SCC(=O)Nc2cc(C)on2)nnc1-c1ccccc1 | -3.05
Cc1cc(NCC(C)C)n2ncnc2n1 | 14
CO/N=C/NC(=O)Cc1cn(-c2ncc(C(F)(F)F)cc2Cl)c2ccccc12 | 3.84
C=CCOc1ccc(CNc2ccc3[nH]c(=O)[nH]c3c2)cc1 | 1.57
O=C(Nc1ccc(C(=O)N2CCOCC2)cc1)c1cccc(Br)c1 | 3.11
O=C(COc1ccc(Br)cc1)NNC(=O)c1ccc(-n2cncn2)c([N+](=O)[O-])c1 | -61
COC(=O)CN1C(c2ccc(Cl)cc2)=Nc2ccc(Cl)cc2C1c1ccccc1 (stereo not shown) | -17.7
O=C(NCc1ccc(Cl)cc1)C1CCN(c2cnccn2)CC1 | -59.9
CCCCCOc1ccc(C)cc1CN(CCCl)CCCl.Cl | 13.1
O=C(CS(=O)(=O)c1c[nH]c2ccccc12)NC1CCCCC1 | -8.19
CCc1nc(N2CCN(C(=S)NCCCOC)CC2)c2c3c(sc2n1)CCCC3 | -9.32
Cc1sc2nc3ccc(NCc4ccco4)nn3c(=O)c2c1C | -21.7
CCOC(=O)c1cnn(C)c1NC(=O)c1ccc(Cl)cc1Cl | -24.5

SMILES | hERG current change (%, negative = inhibition) at 10uM [%]
Cc1occc1-c1nnc(SCC(=O)c2ccc(Cl)cc2)n1CC1CCCO1 (stereo not shown) | -65.1
Cc1cc(CN(C)C(=O)CC2C(=O)NCCN2Cc2ccc(F)c(F)c2)on1 (stereo not shown) | 31.1
CCN1CCN(C(=O)C2COc3ccccc3O2)CC1 (stereo not shown) | -7.48
Fc1ccc(C(CCNCc2ccccn2)c2ccc(Cl)cc2)cc1 (stereo not shown) | -77.5
CCOc1cc(/C=N/NC(=O)c2ccc(O)cc2)ccc1Oc1nc(Cl)ncc1F | -7.77
CCC(C)c1ccc(S(=O)(=O)N2CCN(C(C)CC(=O)O)CC2)cc1 (stereo not shown) | 3.41
COc1ccc(C(CC(=O)N2CCCC2)c2ccc(F)cc2)cc1 (stereo not shown) | -71.5
CN(C)CCCNC(=O)c1cc(C(=O)c2c(Cl)cccc2Cl)c[nH]1 | -9.62
CN1CCc2nc3ccc(F)cc3c(C(N)=O)c2C1.Cl | -4.4
CC(C)(C)OC(=O)N1CCN(C(=O)c2[nH]cnc2C(=O)Nc2ccon2)CC1 | 9.6
Cc1cccc(C)c1OC1(c2ccccc2)OC(=O)c2ccccc21 (stereo not shown) | 10.9
Cc1ccc(C2(C)NC(=O)N(CC(=O)NC(C)c3ccccc3)C2=O)cc1 (stereo not shown) | 11.7
CN1CCN(S(=O)(=O)c2cccc(C(=O)Nc3sccc3C#N)c2)CC1 | -5.03
COc1ccc(Cl)cc1NC(=S)N1CCN(c2ncccn2)CC1 | 13.6
Cc1ccc(NC(=O)CN(C)S(=O)(=O)c2cccc3cccnc23)c(C)c1 | 4.3
CN(Cc1ccccc1)S(=O)(=O)c1ccc(OCC(=O)NCc2ccncc2)cc1 | -53.6
CCc1ccccc1NC(=S)N(CCN(C)C)Cc1cccs1 | -22.4
CNC(=S)Nc1cc(S(=O)(=O)Nc2cc(Cl)ccc2Cl)ccc1N1CCCC1 | -12.4
CCOC(=O)C1C(c2cccc(F)c2)NC(=S)NC1(O)C(F)(F)F (stereo not shown) | -14.4
CC(SCc1ccccc1)C(=O)NC1CCCC1 (stereo not shown) | 3.27
CC1=NOC(=O)/C1=C\c1ccc(-c2cccc(Cl)c2)o1 | 10.4
COc1ccc(Cl)cc1NC(=O)CN(C)C(=O)c1ccc(N2CCCCCC2)c([N+](=O)[O-])c1 | 5.32
COc1ccc(/C=C/C(=O)OCC(=O)Nc2cc(C(N)=O)cc(C(N)=O)c2)cc1 | 18.2
Cc1ccc(C)c(N2CCN(CCCNC(=O)Cn3cc4c(n3)CCC(C)C4)CC2)c1 (stereo not shown) | -63.4
CCOc1ccc(C2=CSC3=NCCN23)cc1 | -4.08
